{"source": "PubChem BioAssay (NCATS)", "note": "Records with an inconclusive call do not appear. Values without a mark were called inactive. Calls follow the shape of the full dose curve. Potency is read from the fitted curve at half-maximal effect.", "data": [{"test": "Cell Viability - HepG2 (AID 433);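 also: potency for ATP loss meaning cytotoxicity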", "conditions": "qHTS", "description": "NIH Chemical Genomics Center [NCGC]\nNIH Molecular Libraries Screening Centers Network [MLSCN]\nNational Institutes of Environmental Health Sciences [NIEHS]\nNational Toxicology Program [NTP]\nWe have developed a 1536-well cell-based assay for quantitative high throughput screening (qHTS) against a number of cell lines to determine in vitro cytotoxicity of small molecules. This particular assay uses the HepG2 cell line which is derived from hepatocellular carcinoma.\nNCGC Assay Protocol Summary:\nThe CellTiter-Glo luminescent cell viability assay (Promega) is a homogeneous method to measure the number of viable cells in culture. The end point readout of this assay is based on quantitation of intracellular ATP, an indicator of metabolic activity, using the luciferase reaction. Luciferase catalyzes the oxidation of beetle Luciferin to oxyluciferin and light in the presence of ATP. The luminescent signal is proportional to amount of ATP present.\nUsing the CellTiter-Glo luminescent cell viability assay, the amount of cellular ATP was measured in the HepG2 cell line with complete culture medium following compound treatment for 40 hours. The assay was performed in opaque white Kalypsys 1536-well plates. In the screen, tamoxifen and doxorubicin were used as positive controls. Library compounds were measured for their ability to cause acute toxicity in the cell line, as reflected by a decrease in intracellular ATP levels, in a concentration-dependent manner. Data were normalized to the controls for basal activity (DMSO only) and 100% inhibition (100 uM tamoxifen). AC50 values were determined from concentration-response data modeled with the standard Hill equation.\nqHTS protocol fo CellTiter Glo HepG2 cellular assay\n[Step] [Parameter] [Value] [Description]\n1. Reagent; 5 uL; 1500 HepG2 cells/well\n2. Time; 5 hr; 37 °C incubation\n4. Controls; 23 nL; Tamoxifen 0.34 uM to 100 uM & Doxorubicin 0.02 nM to 100 uM\n5. Time; 40 hr; 37 °C incubation\n6. Reagent; 5 uL; CellTiter Glo reagent\n7. Time; 20 min; Room Temperature\n8. Detection; Luminescence; Viewlux plate reader\nKeywords: cell viability, cytotoxicity, HepG2 cell line, luminescence, NTPHTS, NTPHTS_NCGC, NIEHS, EPA, DSSTox, MLSMR, MLSCN, NIH Roadmap, qHTS, NCGC", "units": {"Potency": "µM"}, "values": [{"compound": "Cl/C=C\\Cl", "Potency": "> 92"}, {"compound": "[O-][Cl+]O", "Potency": "> 92"}, {"compound": "Brc1ccc(Oc2ccc(Br)cc2Br)c(Br)c1", "Potency": "> 92"}, {"compound": "N#CC(O)c1ccccc1", "note": "(stereo not given)", "Potency": "> 92"}, {"compound": "C=CCCl", "Potency": "> 92"}, {"compound": "ClCc1ccccn1", "Potency": "> 92"}, {"compound": "CN(C)c1ccc(N(C)C)cc1", "Potency": "> 92"}, {"compound": "CCC[N+](=O)[O-]", "Potency": "> 92"}, {"compound": "O=C(Cl)OCc1ccccc1", "Potency": "> 92"}, {"compound": "Clc1cccc2ccccc12", "Potency": "> 92"}, {"compound": "CCOC(=O)CBr", "Potency": "> 92"}, {"compound": "ClC(Cl)c1ccccc1", "Potency": "> 92"}, {"compound": "C=C(Cl)CSC(=S)N(CC)CC", "Potency": "> 92"}, {"compound": "Oc1ccc(Cl)c(Cl)c1", "Potency": "> 92"}, {"compound": "BrCC(Br)(Br)Br", "Potency": "> 92"}, {"compound": "CC(C)(OOC(C)(C)c1ccccc1)c1ccccc1", "Potency": "> 92"}, {"compound": "Clc1cccc(Cl)c1Cl", "Potency": "> 92"}, {"compound": "CC(C)C#N", "Potency": "> 92"}, {"compound": "C=CCc1cc(OC)c2c(c1)OCO2", "Potency": "> 92"}, {"compound": "N#CCBr", "Potency": "> 92"}, {"compound": "Brc1cccc(-c2ccccc2)c1", "Potency": "> 92"}, {"compound": "ClCC(Cl)CCl", "Potency": "> 92"}, {"compound": "CCCC[N+](=O)[O-]", "Potency": "> 92"}, {"compound": "CCOC(=O)C1OC1(C)c1ccccc1", "note": "(stereo not given)", "Potency": "> 92"}, {"compound": "O=C(Cc1ccccc1)OCc1ccccc1", "Potency": "> 92"}, {"compound": "CN(C)C(=O)Nc1cccc(C(F)(F)F)c1", "Potency": "> 92"}, {"compound": "Cc1cc(Cl)ccc1O", "Potency": "> 92"}, {"compound": "C[N+](=O)[O-]", "Potency": "> 92"}, {"compound": "c1ccc(P(c2ccccc2)c2ccccc2)cc1", "Potency": "> 92"}, {"compound": "Nc1cc(Cl)ccc1Cl", "Potency": "> 92"}, {"compound": "CN(C)c1ccccc1", "Potency": "> 92"}, {"compound": "CC(C)[N+](=O)[O-]", "Potency": "> 92"}, {"compound": "O=C(O)CCl", "Potency": "> 92"}, {"compound": "O=[N+]([O-])CCO", "Potency": "> 92"}, {"compound": "Cc1cc(N=Nc2ccccc2C)ccc1N", "Potency": "> 92"}, {"compound": "OCCOCCO", "Potency": "> 92"}, {"compound": "O=S(=O)(Cl)c1ccccc1", "Potency": "> 92"}, {"compound": "O=Cc1ccc(Cl)cc1Cl", "Potency": "> 92"}, {"compound": "Nc1ccc(-c2ccc(N)cc2)cc1", "Potency": "> 92"}, {"compound": "Cc1ccc(N)cc1N", "Potency": "> 92"}]}]}
